The source of these data is PubChem BioAssay (NCI).

About 79,000 compounds went through this panel and 15% of them were active in at least one assay; those are over-represented in the sample as a whole. A number with no mark means an inactive call. Cut-off read from the data, not from the text of the source: active = growth inhibition above about 70%; inactive = the rest.

The nature of the assay: NCI Yeast Anticancer Drug Screen. Data for the bub3 strain (AID 167). Conditions: S. cerevisiae bub3 mutant strain, at 50.0 µM, stronger effect = higher value. In outline:
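Whole-cell yeast assay. The mutant strain was incubated with compounds, and growth inhibition was determined by comparison with vehicle-treated cells.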
On to `Cc1ncc([N+](=O)[O-])n1C(C)C(=O)Nc1ccc(N(CCCl)CCCl)cc1` (configuration not stated), for which the growth inhibition was -4.65%.

As for `CCC(CC)CNC(=O)C(Cl)Cl`, the growth inhibition was -3.4%.

On to `CC(CCOc1ccc2ccc(=O)oc2c1)C1=CC(=O)C(C)(C)O1` (configuration not stated), for which the growth inhibition was -7.25%.

Regarding `COc1ccc2c(c1)CCC1C2CCC2(C)C1CCC21CCNP(=O)(N(CCCl)CCCl)O1` (configuration not stated), the growth inhibition was 22.4%.

`OC(c1ccccc1)C(Cl)(Cl)Cl` (configuration not stated): the growth inhibition is -14.1%.

Take `CC(=N\[O-])/C(C)=N/[O-].CC(=N\[O-])/C(C)=N/[O-].[Cu+2]`: the growth inhibition is 33.5%.

Turning to `O=C1NC(=O)C(=Cc2ccccn2)C(=O)N1`, the growth inhibition was -6.4%.

Consider `O=C(c1ccccc1)C1NC1c1ccccc1` (configuration not stated), for which the growth inhibition is 19.8%.

Turning to `C[N+]12C(=O)CC3OCC=C4C[N+]5(C)CCC6(c7ccccc71)C2C3C4CC65O` (configuration not stated), the growth inhibition is -17.6%.

As for `CN(N=O)C(=O)ON1C(=O)CCC1=O`, the growth inhibition is 18.8%.

On to `NC(=O)Nc1cc(NC(N)=O)cc(N(CCCl)CCCl)c1`, for which the growth inhibition is -15.7%.

Consider `c1ccc2c(C3N4CCCN3CC4)c[nH]c2c1` (configuration not stated), for which the growth inhibition is -4.2%.

Take `O=C1CCCCC1CN1CCCCC1` (configuration not stated): the growth inhibition is 3.45%.

Regarding `O=C(N/N=C/c1cc(Cl)cc(Cl)c1[O-])c1ccccc1O.O=C(N/N=C/c1cc(Cl)cc(Cl)c1[O-])c1ccccc1O.[Ni+2]`, the growth inhibition was 6.9%.

Regarding `CC(Cl)CN(CC(C)Cl)C(=O)Oc1ccc(CC(N)C(=O)O)cc1` (configuration not stated), the growth inhibition is -0.1%.

Take `N=C(N)n1cc(/C=N/N=C(N)N)cn1`: the growth inhibition is -8.3%.

On to `CC1(C)OC2COC(CN=[N+]=[N-])C2O1` (configuration not stated), for which the growth inhibition is 3%.
